Only some compounds are listed: those with a hit (about 4.1% of all), similar ones and a draw of the others.
hcDAF-12 act: H. contortus DAF-12 activation, primary screen | AID 652067 | HEK293 hcDAF-12 lit1-tk-luc reporter, luminescence; 0% DMSO, 100% Δ7-dafachronic acid | activation, % at 6.8 µM | 1.4% of 370,000 active;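 active means activation above the mean of all tested compounds plus 3 SD, cut at about 5.5% in these data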;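 further: 100% = response to 3 µM Δ7-dafachronic acid high control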
DAX1 inh-1: inhibitors of human orphan nuclear receptor DAX1 (NR0B1). P51843. HEK293 Gal4-DAX1 luciferase reporter, luminescence. inhibition, % at 6.75 µM. 0.99% of 340,000 active. AID 504766;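 active means inhibition above the mean over all tested compounds plus 3 SD, cut at about 4.2% in these data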;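 further: 0% = DAX1-transfected cells with DMSO and 100% = empty-vector control cells with DMSO; inhibition shows as a rise in luminescence from relieved DAX1 repression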
hgDAF-12 ag: hgDAF-12 agonism, primary luciferase screen; HEK293 GAL4-hgDAF12 UAS-luciferase reporter, agonist luminescence; normalized to butyrate control; activation, % at 6.8 µM; 1.8% of 370,000 active; AID 687014;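 active means activation above a cutoff set at the mean of all screened compounds plus 3 SD, cut at about 10% in these data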;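 further: 0% = DMSO wells and 100% = sodium butyrate wells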
DAX1 inh-2: DAX1 (NR0B1) inhibition, primary screen; HEK293T StAR-luciferase reporter, SF-1/DAX-1 repression relief; inhibition, % at 6.8 µM; 1.1% of 370,000 active; AID 652010;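 active means inhibition above the mean over all tested compounds plus 3 SD, cut at about 3.6% in these data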;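 further: 0% = DAX-1 cells with DMSO and 100% = cells lacking DAX-1 with DMSO; higher inhibition means more luminescence from relief of DAX-1 repression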
ssDAF12 agonist: activates DAF-12 receptor from parasite S. stercoralis | 1% of 370,000 active | activation, % at 6.8 µM | AID 652126 | HEK293 ssDAF-12/GRIP1 lit1-tk-luc reporter, luminescence; % of 3 µM dafachronic acid response;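 active means activation above the mean over all tested compounds plus 3 SD, cut at about 0.9% in these data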;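 further: 0% = DMSO-only wells and 100% = 3 µM delta7-dafachronic acid wells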
DAX1 conf: confirmation of human DAX1 (NR0B1) inhibitors | inhibition, % at 6.8 µM | HEK293T StAR-promoter luciferase reporter, SF-1/DAX-1 repression | shares compounds with DAX1 inh-2 | 87% of 2,400 active;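 active means inhibition above the average of every tested compound plus 3 SD, cut at about 3.8% in these data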;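 further: 0% = DAX-1 cells with DMSO and 100% = no DAX-1 control cells with DMSO; active compounds raise luminescence by relieving repression of the StAR reporter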
Target sequence (P51843 whole entry, looked up): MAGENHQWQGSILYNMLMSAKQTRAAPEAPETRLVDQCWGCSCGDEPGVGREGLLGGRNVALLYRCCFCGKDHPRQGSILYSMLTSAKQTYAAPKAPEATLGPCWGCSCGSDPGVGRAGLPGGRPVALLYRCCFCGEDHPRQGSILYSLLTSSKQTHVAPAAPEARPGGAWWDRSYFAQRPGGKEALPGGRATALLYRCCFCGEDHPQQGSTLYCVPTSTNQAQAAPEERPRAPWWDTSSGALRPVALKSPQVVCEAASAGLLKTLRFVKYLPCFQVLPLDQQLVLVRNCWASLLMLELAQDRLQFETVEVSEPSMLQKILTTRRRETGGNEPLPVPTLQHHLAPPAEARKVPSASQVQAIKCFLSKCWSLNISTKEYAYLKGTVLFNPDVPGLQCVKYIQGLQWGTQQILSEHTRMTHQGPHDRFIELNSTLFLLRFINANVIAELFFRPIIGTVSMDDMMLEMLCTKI
SF1 AF2mut Luc: counter-screen for DAX1 inhibitors: nonselective inhibitors with SF-1 AF2 mutant; shares compounds with DAX1 inh-2; HEK293 StAR-luciferase, luminescence; inhibition, % at 6.8 µM; 78% of 2,400 active; AID 652136;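 active means inhibition above the mean of all tested compounds plus 3 SD, cut at about 3% in these data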;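 further: 0% = DAX-1 transfected cells with DMSO and 100% = cells without DAX-1 with DMSO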
* = called active by the depositor; x = no result shown.

SMILES	hcDAF-12 act	DAX1 inh-1	hgDAF-12 ag	DAX1 inh-2	ssDAF12 agonist	DAX1 conf	SF1 AF2mut Luc
Cn1c2ccccc2c(=O)c2cc(NCCCN3CCOCC3)ccc21	4.3	3.7	10.6*	5.1*	0.2	15.1*	10.1*
COc1ccc(NC(=O)C(=O)NCC2CCCN2S(=O)(=O)c2ccc(C)cc2)cc1 (stereo unspecified)	-1.0	0.5	-6.2	6.4*	-0.6	12.8*	-8.4
Cc1ccc2occ(/C=N/NC(=O)c3ccccc3O)c(=O)c2c1	6.4*	0.9	4.8	10.4*	-0.4	7.3*	7.6*
O=C(NC(CC(=O)N1CCN(c2ccccc2)CC1)c1ccccc1)c1ccccc1 (stereo unspecified)	-1.5	1.7	-2.2	-0.8	-1.8	x	x
CC(C)(C)OC(=O)N1CCC(C(=O)Nc2ccc3c(c2)CCC3)CC1	2.2	1.0	12.2*	4.7*	0.3	4.7*	2.6
O=C(OCC(=O)N1CCCCCC1)c1ccccc1Br	5.7*	1.6	11.7*	4.5*	-0.1	10.1*	5.3*
O=C(NCCc1cccc(Cl)c1)c1cccs1	3.5	0.1	10.8*	4.5*	-1.5	6.6*	3.8*
O=C(Cn1c(=O)cnc2ccccc21)NNC(=O)c1ccc(Cl)cc1	0.0	0.2	2.0	0.6	-0.6	x	x
C[C@H]1[C@@H](NS(=O)(=O)c2ccccc2[N+](=O)[O-])CC[C@@]23CCCN2C(=O)CCC[C@@H]13	-0.4	x	0.7	x	-1.3	x	x
Cc1cccc(C#Cc2ccccc2)n1	2.8	1.0	10.9*	4.9*	-0.3	7.3*	4.9*
C=CCc1cccc(C=NNC(=O)c2ccco2)c1O	-1.9	x	-0.3	-3.5	-0.6	x	x
Cc1ccc2nc(-c3ccc(F)cc3)c(Cc3cccc(Cl)c3)n2c1	2.9	x	9.0	9.6*	0.0	7.5*	4.3*
CCN(CC)c1ccc(C2NC(=O)c3ccccc3N2)cc1 (stereo unspecified)	7.9*	-2.2	8.9	7.4*	1.1*	2.7	-0.3
Nc1nc(F)nc2c1ncn2[C@@H]1O[C@H](COP(=O)(O)O)[C@@H](O)[C@@H]1O	-2.4	x	-0.1	1.9	-1.3	x	x
CC(=O)N/C(N)=N/c1nc2cc([N+](=O)[O-])ccc2o1	1.2	4.1	5.3	-0.2	-0.8	x	x
CC1CCC(NC(=O)c2cc(Cl)nc3ccccc23)CC1 (stereo unspecified)	3.2	0.2	-1.2	4.6*	0.0	6.0*	4.3*
Cc1cccc(NC(=O)/C=C/c2ccc(Cl)cc2)n1	3.7	0.6	12.0*	4.6*	-0.4	8.7*	5.0*
CNc1nnc(SCC(=O)c2cc(C)n(C3CC3)c2C)s1	3.4	0.2	4.8	5.0*	-1.4	6.7*	2.7
Cc1cc(C(=O)COC(=O)c2ccc(O)cc2)c(C)n1-c1ccccc1F	0.5	0.6	-0.4	0.4	-1.7	x	x
O=C(O)c1cccc(Nc2nc3ccccc3nc2NS(=O)(=O)c2ccc(F)cc2)c1	0.3	-0.8	1.6	6.6*	0.1	2.7	3.9*
CCc1ccc(C(=O)NNC(=O)Cn2c(=O)cnc3ccccc32)cc1	-1.0	-1.2	2.2	5.4*	-0.5	1.6	-0.9
Nc1ncc(-c2ccc(F)cc2)nc1N1CCN(CCO)CC1	-0.8	x	0.3	0.9	-1.1	x	x
CCN(CC)CCCn1c2c(c(SCC(=O)Nc3ccc(F)c(F)c3)nc1=O)CCC2	0.7	-0.7	-0.5	4.7*	-0.9	2.5	2.0
COc1ccc(NC(=S)c2ccccc2)cc1	1.1	1.3	8.4	2.0	-0.7	x	x
O=C(Nc1c(-c2ccc(C(F)(F)F)cc2)nc2ncccn12)C1CC1	-1.3	x	3.0	0.8	-1.2	x	x
SMILES	hcDAF-12 act	DAX1 inh-1	hgDAF-12 ag	DAX1 inh-2	ssDAF12 agonist	DAX1 conf	SF1 AF2mut Luc
CCOC(=O)CCCNC(=O)OC1CC2CC1[C@H]1CCCCN1[C@H]2Cc1ccccc1 (stereo partly specified)	-1.0	x	-3.7	0.5	-0.5	x	x
Cc1ccnc(NC(=O)c2cccc(S(=O)(=O)N3CCOCC3)c2)c1	3.3	0.4	10.9*	6.1*	-0.2	4.7*	2.8
COC(=O)Cn1cnc2c(NC(=O)c3ccccc3)ncnc21	0.7	x	0.3	0.5	0.3	x	x
Cc1nn(-c2ccccc2)c(Cl)c1/C=N/NC(=O)c1ccn[nH]1	5.8*	-0.3	13.2*	14.4*	0.3	8.8*	5.8*
O=C(Nc1ccc(NC(=O)c2ccccn2)cc1)C(=O)Nc1ccc2c(c1)OCCO2	0.6	-0.3	3.8	0.6	-0.5	x	x
CC(C)C[C@H]1COc2cccc(F)c2S(=O)(=O)N1Cc1cn(Cc2ccc(F)cc2)nn1	-0.8	x	0.4	-0.1	-1.2	x	x
O=C(Nc1ccc(/C=C/c2nc3ccccc3o2)cc1)c1cccc(C(F)(F)F)c1	0.9	0.0	3.8	0.2	0.0	x	x
CC1=NN(C(N)=S)C(=O)C1N=Nc1ccccc1 (stereo unspecified)	-0.4	0.4	-1.4	0.7	-1.4	x	x
CSc1ccccc1OCc1cc(C(=O)N(C)Cc2ccc3nsnc3c2)no1	5.3	3.0	11.4*	5.3*	-0.1	6.5*	3.1*
C#CCNC(=O)C[C@H]1C[C@@]2(C(=O)OC)C(=C[C@H](C3CCCC3)O[C@@H]2C)N(CCc2ccc(OC)c(OC)c2)C1=O	-0.7	x	1.3	0.3	-1.8	x	x
O=C(CCS(=O)(=O)c1ccccc1)NC1CCCCC1	0.3	0.5	3.3	4.7*	-0.9	5.8*	4.0*
CCC1CCCCN1C(=O)CCS(=O)(=O)c1ccccc1 (stereo unspecified)	2.0	0.7	1.4	4.8*	0.4	4.2*	1.4
O=C(c1cc(-c2ccc(Cl)cc2Cl)on1)N1CCOCC1	4.2	-2.7	6.5	6.1*	0.0	7.9*	1.8
Cc1ccc(S(=O)(=O)N2CCCC2c2cccc3[nH]cc(C)c23)cc1 (stereo unspecified)	-1.3	x	0.9	-1.2	-0.5	x	x
COCCCNC(=O)C[C@@H]1C(=O)N2CCCC3=C2[C@@]1(C(=O)OC)CCCC3	0.6	x	0.8	1.1	0.4	x	x
CCN(CC)S(=O)(=O)c1ccc(S(=O)(=O)N2CCN(CCC#N)CC2)cc1	0.2	3.4	3.2	0.8	-1.3	x	x
COc1ccccc1OCc1cc(C(=O)N(C)CCC2CCCCO2)no1 (stereo unspecified)	2.8	1.9	10.7*	5.0*	0.2	7.1*	2.8
COC(=O)CNC(=O)CN1C(=O)N(c2ccccc2)C(N(O)C(=O)Nc2ccccc2)C1(C)C (stereo unspecified)	-0.1	-0.9	-0.3	0.0	-1.3	x	x
